According to PubChem BioAssay:
Activity calls are given as the source filed them.

Assays:
[1] = binders of probe aFSTL3 on microarray, primary screen, stem cell growth factor project, biochemical, small-molecule microarray, fluorescence 635/667 (AID 1064); settings: higher = more signal;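 also: measures binding of the biotinylated anti-FSTL3 antibody to printed compounds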
[2] = binders from COS7 lysate, DM2A8 probe, primary screen, torsin A project, cell lysate, small-molecule microarray, fluorescence 635/667 (AID 1065); settings: higher = more signal, COS7 lysate expressing mutant human TOR1A
[3] = binders of probe aFGF2 on microarray, primary screen, stem cell growth factor project, biochemical, small-molecule microarray, fluorescence 635/667 (AID 1067); settings: higher = more signal;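 also: measures binding of biotinylated aFGF2 protein to printed compounds on slides; z-score merges feature fluorescence and signal-to-noise across triplicate slides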
[4] = binders of probe aFGF10 on microarray, primary screen, stem cell growth factor project, biochemical, small-molecule microarray, fluorescence 635/667 (AID 1071); settings: higher = more signal;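 also: score merges 667 nm spot intensity and signal to noise from triplicate slides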
[5] = target: Neurogenic locus notch homolog protein 2 (Homo sapiens) (UniProt Q04721); test: Notch2 binders on small-molecule microarrays, primary screen, biochemical, small-molecule microarray, 635 nm fluorescence, stem cell growth factors (AID 1073); settings: Notch2 binding, higher = more signal
[6] = target: Pro-neuregulin-1, membrane-bound isoform (Homo sapiens) (UniProt Q02297); test: NRG1 binders on small-molecule microarrays, primary screen, psychiatric disease protein project, biochemical, small-molecule microarray, fluorescence 635/667 (AID 1075); settings: NRG1 binding, 635 nm fluorescence, higher = more signal;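 also: score combines 667 nm spot fluorescence with signal to noise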
[7] = tested on: Neuregulin-1 EGF-like domain; test: binders of neuregulin-1 EGF-like domain, primary screen, biochemical, small-molecule microarray, 635 nm fluorescence (AID 1081); settings: small-molecule microarray binding, higher = more signal;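 also: binding of the protein to compounds printed on small-molecule microarray slides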
[8] = FRG1 promoter luciferase signal modulators, primary screen, FRG1 inhibition for FSHD, cell-based, C2C12 myotubes, firefly/Renilla luciferase, luminescence (AID 1084); settings: higher = more signal, called active from +8 up or from −8 down
[9] = binders of probe aFST on microarray, primary screen, stem cell growth factor project, biochemical, small-molecule microarray, fluorescence 635/667 (AID 1086); settings: higher = more signal;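 also: score merges 667 nm fluorescence with signal-to-noise of each printed compound spot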
[10] = binders of probe aHhip on microarray, primary screen, stem cell growth factor project, biochemical, small-molecule microarray, fluorescence 635/667 (AID 1087); settings: higher = more signal;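 also: score merges spot fluorescence at 667nm with spot signal to noise ratio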

Sequence of Neurogenic locus notch homolog protein 2 (Homo sapiens) (Q04721 whole entry, looked up, canonical isoform): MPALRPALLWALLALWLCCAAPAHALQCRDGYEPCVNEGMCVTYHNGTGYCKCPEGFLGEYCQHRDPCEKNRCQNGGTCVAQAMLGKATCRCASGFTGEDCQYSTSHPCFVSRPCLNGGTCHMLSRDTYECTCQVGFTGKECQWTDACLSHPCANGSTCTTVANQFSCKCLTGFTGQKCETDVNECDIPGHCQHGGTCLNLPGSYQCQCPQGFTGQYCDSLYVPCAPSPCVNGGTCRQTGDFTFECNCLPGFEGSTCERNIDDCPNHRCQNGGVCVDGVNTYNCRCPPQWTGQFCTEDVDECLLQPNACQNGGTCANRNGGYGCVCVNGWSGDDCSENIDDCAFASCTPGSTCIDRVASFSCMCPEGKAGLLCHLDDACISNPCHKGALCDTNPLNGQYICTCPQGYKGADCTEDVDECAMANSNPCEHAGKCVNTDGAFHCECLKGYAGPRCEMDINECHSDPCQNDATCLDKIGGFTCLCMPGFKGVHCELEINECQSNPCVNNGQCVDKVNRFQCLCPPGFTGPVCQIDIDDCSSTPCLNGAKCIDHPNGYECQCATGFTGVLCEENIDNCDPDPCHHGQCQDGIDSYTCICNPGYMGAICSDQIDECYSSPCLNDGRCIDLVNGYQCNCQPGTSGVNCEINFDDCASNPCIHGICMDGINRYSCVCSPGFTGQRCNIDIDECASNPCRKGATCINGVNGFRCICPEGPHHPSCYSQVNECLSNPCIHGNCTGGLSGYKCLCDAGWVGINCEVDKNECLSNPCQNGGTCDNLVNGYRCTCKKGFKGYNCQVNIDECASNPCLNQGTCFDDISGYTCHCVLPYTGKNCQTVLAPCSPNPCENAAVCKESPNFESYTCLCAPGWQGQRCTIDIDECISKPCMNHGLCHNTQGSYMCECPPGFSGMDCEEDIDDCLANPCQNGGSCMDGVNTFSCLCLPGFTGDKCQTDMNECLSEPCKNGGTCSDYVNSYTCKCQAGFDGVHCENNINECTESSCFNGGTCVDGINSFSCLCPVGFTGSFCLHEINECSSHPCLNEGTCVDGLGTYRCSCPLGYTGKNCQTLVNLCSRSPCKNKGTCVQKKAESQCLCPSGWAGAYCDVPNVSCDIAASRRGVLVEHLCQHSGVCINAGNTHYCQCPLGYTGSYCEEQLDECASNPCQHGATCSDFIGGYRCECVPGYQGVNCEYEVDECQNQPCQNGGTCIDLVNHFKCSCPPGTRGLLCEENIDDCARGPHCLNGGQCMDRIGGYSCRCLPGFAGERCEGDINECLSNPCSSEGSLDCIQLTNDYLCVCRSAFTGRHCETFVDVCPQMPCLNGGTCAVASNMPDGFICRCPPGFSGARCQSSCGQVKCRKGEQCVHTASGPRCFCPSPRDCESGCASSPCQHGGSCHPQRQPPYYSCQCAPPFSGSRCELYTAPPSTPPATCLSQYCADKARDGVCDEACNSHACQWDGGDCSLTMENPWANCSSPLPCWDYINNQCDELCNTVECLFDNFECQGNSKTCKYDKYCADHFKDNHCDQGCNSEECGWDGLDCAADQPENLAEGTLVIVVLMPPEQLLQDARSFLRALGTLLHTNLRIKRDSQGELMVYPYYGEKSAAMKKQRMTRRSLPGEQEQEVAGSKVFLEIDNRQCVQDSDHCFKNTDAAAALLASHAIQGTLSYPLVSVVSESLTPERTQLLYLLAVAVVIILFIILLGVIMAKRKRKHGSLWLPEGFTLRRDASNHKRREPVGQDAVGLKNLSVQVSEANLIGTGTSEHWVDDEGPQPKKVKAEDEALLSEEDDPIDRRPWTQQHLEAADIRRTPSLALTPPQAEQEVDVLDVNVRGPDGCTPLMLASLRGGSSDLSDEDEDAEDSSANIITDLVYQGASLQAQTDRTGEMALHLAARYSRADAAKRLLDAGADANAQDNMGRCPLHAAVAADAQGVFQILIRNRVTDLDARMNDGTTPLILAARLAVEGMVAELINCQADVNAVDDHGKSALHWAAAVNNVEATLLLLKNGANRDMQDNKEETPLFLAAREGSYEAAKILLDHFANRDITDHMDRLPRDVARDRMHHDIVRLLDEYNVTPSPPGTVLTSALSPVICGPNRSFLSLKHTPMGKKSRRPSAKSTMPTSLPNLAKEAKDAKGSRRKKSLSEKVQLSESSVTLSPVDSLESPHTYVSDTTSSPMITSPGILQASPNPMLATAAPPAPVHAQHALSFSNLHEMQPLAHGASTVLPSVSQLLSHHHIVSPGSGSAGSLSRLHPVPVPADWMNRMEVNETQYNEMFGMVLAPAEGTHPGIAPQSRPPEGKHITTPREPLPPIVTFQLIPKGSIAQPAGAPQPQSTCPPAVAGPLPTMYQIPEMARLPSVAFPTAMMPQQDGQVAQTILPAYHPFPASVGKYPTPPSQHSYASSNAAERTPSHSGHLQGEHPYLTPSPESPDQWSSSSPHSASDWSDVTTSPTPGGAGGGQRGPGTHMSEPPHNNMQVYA
Sequence of Pro-neuregulin-1, membrane-bound isoform (Homo sapiens) (Q02297 whole entry, looked up, the tested form may be a part, canonical isoform): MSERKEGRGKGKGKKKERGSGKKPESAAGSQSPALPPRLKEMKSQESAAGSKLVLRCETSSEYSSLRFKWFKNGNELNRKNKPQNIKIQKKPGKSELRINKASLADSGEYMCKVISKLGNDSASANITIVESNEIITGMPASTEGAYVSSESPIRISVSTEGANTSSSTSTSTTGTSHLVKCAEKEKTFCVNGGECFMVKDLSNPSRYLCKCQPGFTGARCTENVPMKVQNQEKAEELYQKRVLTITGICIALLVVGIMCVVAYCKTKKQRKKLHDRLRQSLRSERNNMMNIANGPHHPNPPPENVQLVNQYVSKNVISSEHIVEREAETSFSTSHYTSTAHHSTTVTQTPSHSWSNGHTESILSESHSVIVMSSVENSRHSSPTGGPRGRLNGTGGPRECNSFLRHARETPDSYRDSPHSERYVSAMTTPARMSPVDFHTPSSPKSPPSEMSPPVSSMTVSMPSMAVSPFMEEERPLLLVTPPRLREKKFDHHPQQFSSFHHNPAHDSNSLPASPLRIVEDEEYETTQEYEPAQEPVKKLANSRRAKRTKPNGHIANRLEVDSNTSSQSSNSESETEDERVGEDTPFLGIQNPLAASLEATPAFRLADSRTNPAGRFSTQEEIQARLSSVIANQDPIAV

| Compound | composite z-score [1] | composite z-score [2] | composite z-score [3] | composite z-score [4] | composite z-score [5] | composite z-score [6] | composite z-score [7] | z-score [8] | composite z-score [9] | composite z-score [10] |
| --- | --- | --- | --- | --- | --- | --- | --- | --- | --- | --- |
| COc1ccc([Si](C)(C)[C@H]2[C@H](CC(=O)N3Cc4ccccc4C[C@H]3CO)O[C@@]3(C(=O)N(Cc4cccc(N5CCCCC5=O)c4)c4ccccc43)[C@@H]2C)cc1 | 0.0111 | 0.576 | 0.085 | 0.36 | 0.246 | 0.175 | 1.2 | -2.09 (inactive) | 0.342 | 0.0274 |
| C=CCNC(=O)[C@H]1[C@@H]2C(=O)O[C@@H](c3ccccc3)[C@@H](c3ccccc3)N2[C@@H](c2ccccc2OCCO)[C@]12C(=O)N(C(=O)OCCOC)c1ccc(C#CC3=CCCCC3)cc12 | 1.13 | 0.698 | 0.032 | 0.44 | 1.5 | 0.791 | 1.33 | -1.89 (inactive) | 0.877 | -0.0022 |
| Cc1ccc(S[C@]2(C(=O)NCC(C)C)CC(=O)N(Cc3ccccc3Cl)[C@@H]2c2ccc(CO)cc2I)cc1 | 0.699 | 1.65 | -0.0818 | 0.452 | -1.11 | 1.54 | 1.36 | -1.45 (inactive) | -0.414 | -0.0645 |
| COc1cc2c(cc1OC)CN(C(=O)[C@H]1[C@@H]3C(=O)O[C@@H](c4ccccc4)[C@@H](c4ccccc4)N3[C@@H](c3ccc(OCCO)cc3)[C@]13C(=O)Nc1ccc(C#CC4(O)CCCCCC4)cc13)CC2 | 1.18 | 0.774 | -0.0358 | 0.326 | 1.51 | 1.25 | 1.32 | -0.126 (inactive) | 1.6 | 1.65 |
| COc1ccc(C(O)C2C=CC3C(=O)N(c4ccccc4)C(=O)C3N2Nc2ccc(C#N)cc2)c2ccccc12 (stereo not given) | 0.983 | 0.707 | 0.0785 | 0.337 | 1.6 | 1.96 | 1.11 | 0.757 (inactive) | 1.2 | 0.0515 |
| CO[C@H]1O[C@H](CO)[C@@H](OC(=O)Nc2ccc(Oc3ccccc3)cc2)[C@H](OC(=O)Nc2ccccc2-c2ccccc2)[C@@H]1OC(=O)Nc1ccccc1-c1ccccc1 | 0.531 | 1.21 | 0.0325 | 1.02 | 1.57 | 1.59 | 1.18 | 1.17 (inactive) | 1.03 | -0.121 |
| Cc1ccc(F)cc1S(=O)(=O)N[C@@H]1CCN(Cc2ccc(Oc3ccccc3)cc2)C1 | -0.191 | 0.45 | -0.144 | -0.3 | -0.155 | 0.0412 | -0.014 | -1.9 (inactive) | 0.0111 | -0.34 |
| COC(=O)c1c(CC[C@@H](CO)NC(=O)N[C@H](Cn2cc(-c3ccccc3C)nn2)C(C)C)oc(C(C)=O)c1C(=O)OC | -0.157 | -1.08 | -0.129 | 0.415 | -1.18 | 0.638 | 0.309 | 0.87 (inactive) | -0.205 | 0.145 |
| CC(C)OC(=O)CC(=O)CC(O)c1cccc(C#N)c1 (stereo not given) | 0.424 | 0.995 | -0.0103 | 0.535 | 1.43 | 0.311 | 0.936 | -0.326 (inactive) | 0.494 | -0.452 |
| C=CC[C@]1(C(=O)N(C)C)N=C(c2ccc(OCCCO)cc2)O[C@H]1c1ccccc1N=[N+]=[N-] | 0.396 | -0.113 | 0.161 | 0.567 | 1.48 | 1.3 | 1.2 | 1.52 (inactive) | 1.87 | -0.199 |
| C=CCOC(=O)[C@H]1[C@@H]2C(=O)O[C@@H](c3ccccc3)[C@@H](c3ccccc3)N2[C@@H](c2ccc(OCCOC(=O)[C@H]3C[C@H]4C(=O)N[C@@H](CCCC[N+](C)(C)C)C(=O)N4[C@H]3c3cccc(OCCO)c3)cc2)[C@]12C(=O)Nc1ccc(I)cc12 | -0.345 | 0.46 | -0.0937 | 0.723 | 0.312 | 0.288 | 0.755 | 0.707 (inactive) | -0.278 | -0.126 |
| CN(C)C(=O)[C@@]1(Cc2ccccc2N=[N+]=[N-])COC(c2ccc(OCCCO)cc2)=N1 | 0.541 | 0.33 | 0.0493 | 1.02 | 0.687 | 1.05 | 1.33 | -0.927 (inactive) | 0.495 | 0.0349 |
| CCOC(=O)C1=CC[C@@H](c2ccccc2)N(S(=O)(=O)c2ccc(C)cc2)C1 | 0.694 | 0.235 | 0.0497 | -0.0495 | 0.681 | -0.273 | 0.643 | -3.73 (inactive) | 0.648 | 0.0274 |
| [N-]=[N+]=NCc1ccccc1C[C@@]1(C(N)=O)N=C(c2ccc(OCCCO)cc2)O[C@@H]1c1ccccc1CN=[N+]=[N-] | 0.517 | -0.186 | -0.0469 | 0.972 | 1.53 | 1.01 | 1.19 | 1.56 (inactive) | 0.544 | -0.0645 |
| COCCCNC(=O)[C@]1(Cc2ccccc2N=[N+]=[N-])N=C(c2ccc(OCCCO)cc2)O[C@@H]1c1ccccc1N=[N+]=[N-] | 0.421 | -0.0585 | 0.0797 | 0.491 | 1.3 | 1.86 | 1.15 | -1.93 (inactive) | 0.847 | -0.0296 |
| C[C@]12C(=O)N(CCCCCCO)[C@@H]3C(=O)N(c4ccc(Cl)cc4)CC=CC31O[C@@H]1/C=C\CCCOC(=O)C12 (stereo not given in full) | 0.299 | -0.268 | -0.121 | -0.387 | -1.02 | 0.0955 | 1.2 | -0.621 (inactive) | -0.21 | -0.132 |

| Compound | composite z-score [1] | composite z-score [2] | composite z-score [3] | composite z-score [4] | composite z-score [5] | composite z-score [6] | composite z-score [7] | z-score [8] | composite z-score [9] | composite z-score [10] |
| --- | --- | --- | --- | --- | --- | --- | --- | --- | --- | --- |
| C[C@]1(C(=O)NCCN2CCOCC2)c2ccccc2C(=O)N(Cc2ccc(OC(F)(F)F)cc2)[C@H]1c1ccc(CO)cc1 | 0.0198 | 0.317 | -0.146 | -0.735 | -0.375 | 2.05 | 1.02 | -2.39 (inactive) | 0.045 | -0.236 |
| Cc1ccc(S[C@]2(C(=O)NCc3ccccc3)CC(=O)N(C(C)C)[C@@H]2c2ccc(CO)cc2I)cc1 | 2 | -0.464 | -0.177 | -0.392 | -1.09 | 1.05 | 0.399 | -1.16 (inactive) | 0.03 | 0.0623 |
| CN(C)CCCCNC(=O)[C@H]1C[C@H]2C(=O)N3CCC[C@H]3C(=O)N2[C@H]1c1ccc(O)cc1 | -1.12 | -1.77 | -0.284 | -1.1 | -1.3 | -1.06 | -0.239 | 4.64 (inactive) | 0.0253 | -0.389 |
| COC(=O)C(CC#Cc1ccc2c(c1)[C@]1(C(=O)N2)[C@H](C(=O)O)[C@H]2C(=O)O[C@H](c3ccccc3)[C@H](c3ccccc3)N2[C@@H]1c1ccccc1OCCO)C(=O)OC | 0.232 | 0.63 | 0.0762 | 1.12 | 0.866 | 1.27 | 1.21 | 0.483 (inactive) | 0.451 | 0.275 |
| COCCOC(=O)N1C(=O)[C@@]2(c3cc(C#CC4(O)CCCCCC4)ccc31)[C@H](C(N)=O)[C@H]1C(=O)O[C@H](c3ccccc3)[C@H](c3ccccc3)N1[C@@H]2c1ccccc1OCCO | 0.591 | 1.71 | 0.121 | 0.859 | 1.25 | 0.735 | 1.3 | 0.129 (inactive) | 0.239 | 0.141 |
| O=C1OCCC=C[C@H]2OC34C=CCN(c5ccc(Cl)cc5)C(=O)[C@H]3N(CCCCCO)C(=O)[C@@H]4C12 (stereo not given in full) | 0.418 | 1.77 | -0.116 | -0.112 | 0.0387 | 1.48 | 1.44 | -0.997 (inactive) | -0.149 | -0.0708 |
| COc1c(C)cc(-c2cc3c(c(-c4ccccc4)n2)[Si](C(C)C)(C(C)C)OC3)cc1C | -0.0563 | -0.0385 | -0.241 | -0.304 | -0.181 | -0.112 | -1.15 | -0.577 (inactive) | -0.205 | -0.0672 |
| CCOC(=O)C[C@H]1[C@H](OC(=O)Cc2ccc3c(c2)OCO3)[C@@H](NC(=O)Cc2ccc(OC)cc2)c2cc(OCCCO)ccc2N1C(=O)c1ccccc1 | -0.244 | 0.188 | -0.11 | 0.494 | 0.608 | 0.416 | 0.436 | -1.38 (inactive) | 0.447 | -0.353 |
| C=C(COC)/C(=C/C[C@@H](OC(=O)c1ccncc1)c1ccc(CO)o1)c1cnc2ccccc2c1 | -0.376 | 1.03 | 0.0235 | 1.2 | 1.73 | 1.5 | 1.34 | 0.487 (inactive) | 0.668 | 0.115 |
| CC1CC/C=C\[C@H]2OC34C=CCN(c5ccc6ccccc6c5)C(=O)[C@H]3N(C(CO)C(C)C)C(=O)[C@@H]4C2C(=O)O1 (stereo not given in full) | -0.729 | -0.0684 | -0.0598 | -0.0104 | -0.477 | 1.93 | 1.43 | 0.718 (inactive) | -0.25 | -0.132 |
| O=C1O[C@@H](c2ccccc2)[C@@H](c2ccccc2)N2[C@@H](c3ccc(O)cc3)[C@]3(C(=O)Nc4ccc(C#CCCO)cc43)[C@@H](C(=O)Nc3nc4ccccc4s3)[C@H]12 | 0.0071 | 1.27 | -0.0721 | 0.987 | 0.37 | 1.45 | 1.19 | 0.213 (inactive) | 0.158 | -0.236 |
| CC[C@@H]1[C@H]2C3C(=O)N(CC)C(=O)C3CC(=O)[C@H]2[C@H](c2ccc(C)cc2)N1S(=O)(=O)c1ccc(C)cc1 (stereo not given in full) | -0.0209 | 0.172 | -0.0878 | 0.457 | 1.44 | 0.519 | 0.57 | -0.319 (inactive) | 0.84 | -0.0296 |
| CON(C)C(=O)C=C1C[C@@H](c2cccc(Cl)c2)O[C@@H](c2cccc(Cl)c2)O1 | -0.0715 | 1.03 | 0.0168 | -0.0102 | -0.0986 | 1 | 0.524 | -1.83 (inactive) | -0.0994 | -0.0645 |
| COC(=O)[C@@]1(Cc2ccccc2)[C@H]2c3cc(C(=O)N4CCCC4)[nH]c3C[C@H]2CN1C(=O)c1ccccc1 | 0.718 | 0.065 | 0.134 | -0.0267 | 1.13 | 1.29 | 0.664 | 0.535 (inactive) | 0.623 | -0.133 |
| Cc1c(NC(=O)/C(C#N)=C/C=C/c2ccc(N(C)C)cc2)c(=O)n(-c2ccccc2)n1C | -0.266 | 0.297 | 0.29 | 0.82 | 1.18 | 1.49 | 1.17 | 3.7 (inactive) | 0.512 | 0.409 |
